Common to all, as to assay: NCI-60 one-dose screen, 48 h (100 = growth as untreated, 0 = no growth, -100 = all killed)
Settings in all cases: 10 µM unless noted

Assay [1] has as its system SR leukemia.
The subject of assay [2] is RPMI-8226 leukemia.
The test system of assay [3] is OVCAR-8 ovarian.
Assay [4] relates to OVCAR-5 ovarian.
Assay [5] deals with OVCAR-4 ovarian.
Assay [6] deals with SK-OV-3 ovarian.
For assay [7], the system named is IGROV1 ovarian.
For assay [8], the system named is OVCAR-3 ovarian.
The test system of assay [9] is HS 578T breast.
For assay [10], the system named is NCI/ADR-RES ovarian.
Assay [11] relates to T-47D breast.
Assay [12] has as its system BT-549 breast.
Assay [13] relates to MDA-MB-435 melanoma.
The subject of assay [14] is SW-620 colon.
Assay [15] deals with MCF7 breast.
For assay [16], the system named is HCT-116 colon.
Assay [17] concerns KM12 colon.
The test system of assay [18] is HCC-2998 colon.

The panel holds about 83,000 compounds, 20% with a hit somewhere; the sample as a whole holds those more often.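 Testing used 96-well plates and a 48-hour single-concentration exposure. Example: -40 means 40% of the starting cells died.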 A number with no mark means an inactive call. Calls of active or inactive are those of the source. The calls were made as follows: active = growth percent below 10; inactive = the rest.

`Cc1nn(-c2ccc(Br)cc2)c2nc3[nH]c(=O)[nH]c(=O)c3nc12`: the growth in [1] is 114%; in [2] it was 121%; in assay [3], 111%; in [4] it was 112%; in assay [5] it was 103%; in assay [6] it was 110%. In addition, the growth in assay [7] was 107%; in assay [8] it was 117%; in assay [9] it was 104%; in assay [10] it was 107%; in assay [11], 102%; in assay [12], 94.2%. Further, the growth in assay [13] is 99.1%; in assay [14], 103%; in [15], 93.4%; in assay [16], 98.3%; in assay [17] it was 103%.

With `COc1ccc(C2CC(=O)c3c(nc4ccc(Cl)cc4c3N)C2)cc1` (configuration not stated), the growth in [1] was 88.7%; in assay [2], 103%; in [3], 107%; in assay [4] it was 95.4%; in assay [5] it was 102%; in assay [6], 117%. Also, the growth in [7] is 99.7%; in [8] it was 112%; in [9] it was 115%; in assay [10], 105%; in [11] it was 109%; in [12], 102%. In addition, the growth was 93.6% in [13]; 106% in [14]; 95.6% in assay [15]; 100% in [16]; 103% in assay [17].

As to `COc1cccc2c1C(=O)c1c(O)c3c(c(O)c1C2=O)C[C@@](O)(C(=O)CO)C[C@@H]3OC1C[C@H](N)[C@H](O)[C@H](C)O1` (some centres not stated), the growth in assay [1] was -10.5% (active); in [2], 0.341% (active); in assay [3], 4.15% (active); in assay [4], 9.77% (active); in assay [5] it was 4.65% (active); in assay [6], 8.44% (active). In addition, the growth in [7] was 4.86% (active); in [8], -2.36% (active); in [9] it was -12.9% (active); in [10], 72.9%; in assay [11] it was -0.159% (active); in assay [12], -56.5% (active). Moreover, the growth was -82.6% (active) in assay [13]; 1.37% (active) in assay [14]; 4.42% (active) in [15]; 3.07% (active) in [16]; -14.2% (active) in assay [17].

`C/C(=N\Nc1cc(C)c2ccccc2n1)c1ccccn1`: the growth is 1.94% (active) in [1]; -24% (active) in [2]; -23.3% (active) in [3]; 20.6% in [4]; -8.85% (active) in [5]; 22.3% in [6]. For the same molecule, the growth in [7] is -26.7% (active); in [8] it was -0.251% (active); in assay [9] it was 35.6%; in [10], -8.13% (active); in assay [11], 16.5%; in assay [12] it was 24.1%. The growth in [13] was -90.9% (active); in assay [14] it was 7.9% (active); in assay [16], -76.2% (active); in [18] it was 4.77% (active); in [17], 4.67% (active).

As for `Cn1c2ccccc2c2c3c(c4c5cccnc5[nH]c4c21)C(=O)N(O)C3=O`, the growth was 11.4% in [1]; 39.6% in assay [2]; 45.5% in assay [3]; 104% in assay [4]; 71.3% in assay [5]; 37.5% in assay [6]. The growth was 45.1% in assay [7]; 54.7% in assay [8]; 110% in assay [9]; 57.2% in [10]; 16.4% in assay [11]; 44.6% in assay [12]. The growth in [13] is 64.3%; in assay [14], 45.4%; in [16], 36.3%; in assay [18], 54.4%; in assay [17], 65.9%.

With `CC1(C)CC[C@]2(C(=O)Nc3ccccn3)CC[C@]3(C)C(=CC[C@@H]4[C@@]5(C)C/C(=C/c6ccncc6)C(=O)C(C)(C)[C@@H]5CC[C@]43C)[C@@H]2C1`, the growth in assay [1] is 8.26% (active); in [2] it was -0.291% (active); in assay [3], 41.5%; in assay [4] it was 75.5%; in assay [5], 17.1%; in assay [6], 71.8%. Also, the growth was 50.6% in assay [7]; 12.6% in assay [8]; 56.7% in assay [9]; 51.3% in [10]; 13.3% in assay [11]; 35.7% in [12]. Further, the growth was 14.8% in assay [13]; 20% in assay [14]; -1.02% (active) in assay [16]; 25% in assay [18]; -6.73% (active) in assay [17].

As to `Cn1cc(-c2csc(-c3cn(CCNC(=O)OC(C)(C)C)c4ccc(F)cc34)n2)c2cccnc21`, the growth in assay [1] was 65.3%; in assay [2] it was 34.4%; in [3], 37.9%; in assay [4], 95.3%; in [5], 43.8%; in [6], 96.6%. For the same molecule, the growth in [7] is 49.4%; in assay [8], 75.5%; in assay [9], 84.3%; in [10] it was 43.8%; in assay [11], 1.12% (active); in assay [12], 65.4%. Further, the growth in assay [13] is 77.6%; in assay [14] it was 88.4%; in [15] it was 47.3%; in assay [16], 82.6%; in assay [18], 93.5%; in assay [17], 52.7%.

In the case of `COC(=O)[C@]12CC[C@@H](C)[C@H](C)[C@@H]1C1=CC[C@@H]3[C@@]4(C)CC(=O)[C@H](OC(=O)c5ccco5)[C@@]5(C)COC(=C45)C[C@@]3(C)[C@]1(C)CC2`, the growth is 25.8% in [1]; 24.4% in assay [2]; 28.5% in assay [3]; 69.2% in assay [4]; 19.6% in assay [5]; 36.1% in [6]. Also, the growth in assay [7] is 53%; in assay [8] it was 43.5%; in assay [9] it was 61.4%; in assay [10], 33.3%; in [11] it was 1.72% (active); in assay [12] it was 25.9%. Moreover, the growth in assay [13] is 21.4%; in assay [14], 31.2%; in assay [15], 15.7%; in assay [16], 16.4%; in [17] it was 27.9%.

(Values after PubChem BioAssay (NCI).)
